Assay results as given in PubChem BioAssay (Tox21).
Results filed as inconclusive are left out. Calls of active or inactive are those of the source. Unless noted, calls follow the shape of the full dose curve.

Columns and labels:
[1] = qHTS assay to identify small molecule agonists of the sonic hedgehog signaling (Shh) pathway (AID 1259368); conditions: NIH/3T3 Gli1-Luc reporter, luciferase, 24 h, active compounds read high; series mostly up to 92.4 µM;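 also: NIH/3T3-derived 3T3Gli1-Luc cells carrying a stable Gli1-driven firefly luciferase reporter; nearly all actives have a fitted effect of over 15% in size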
Procedure, shortened: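 Following a 24 hr incubation with DMSO-dissolved compounds at 37 C, 5% CO2, Gli1-Luc NIH/3T3-derived cells received luciferase reagent for 30 min at room temperature prior to luminescence measurement.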

[2] = qHTS assay to identify small molecule antagonists of the sonic hedgehog signaling (Shh) pathway (AID 1259369); conditions: NIH/3T3 Gli1-Luc reporter, Shh antagonist, luminescence 24 h; series mostly up to 42.5 µM; also: nearly all actives have a fitted effect of over 45% in size
Procedure, shortened: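 Read-out is luminescence from a firefly luciferase gene controlled by the Gli1 response element, in 3T3Gli1-Luc cells pre-incubated 4hr then exposed to compounds and conditioned medium for 24hr.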

[3] = target: Estrogen receptor beta (Homo sapiens) (UniProt Q92731); test: qHTS assay to identify small molecule agonists of the estrogen receptor beta (ER-beta) signaling pathway (AID 1259377; active = well fitted activation curve with a large enough effect in the signal ratio in the repeat runs, not every such curve was filed as active; the % refers to the signal ratio); conditions: ER-beta-UAS-bla HEK293T, beta-lactamase FRET ratio, 16 h; series mostly up to 42.5 µM
Sequence of Estrogen receptor beta (Homo sapiens) (Q92731 whole entry, looked up): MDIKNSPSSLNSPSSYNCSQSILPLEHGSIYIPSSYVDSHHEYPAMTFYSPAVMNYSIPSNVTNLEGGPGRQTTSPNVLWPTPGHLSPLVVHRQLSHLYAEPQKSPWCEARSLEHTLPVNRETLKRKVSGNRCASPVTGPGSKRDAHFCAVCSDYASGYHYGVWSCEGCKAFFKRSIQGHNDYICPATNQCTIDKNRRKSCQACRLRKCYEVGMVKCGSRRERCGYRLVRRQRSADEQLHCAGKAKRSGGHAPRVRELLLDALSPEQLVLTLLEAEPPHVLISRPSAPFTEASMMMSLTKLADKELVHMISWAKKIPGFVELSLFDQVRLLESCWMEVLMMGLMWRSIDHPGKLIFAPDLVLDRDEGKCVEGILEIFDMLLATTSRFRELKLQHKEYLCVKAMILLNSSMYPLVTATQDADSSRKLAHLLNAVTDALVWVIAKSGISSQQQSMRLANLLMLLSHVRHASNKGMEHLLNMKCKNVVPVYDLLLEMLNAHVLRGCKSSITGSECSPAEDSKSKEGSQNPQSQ
Procedure, shortened: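 Beta-lactamase reporter readout: fluorescence of LiveBLAzer B/G FRET substrate after 2 h at room temperature, following 16 h compound treatment of ER-beta-UAS-bla HEK293T cells at 37C in 2% charcoal-stripped FBS medium.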

[4] = target: Estrogen receptor beta (Homo sapiens) (UniProt Q92731); test: qHTS assay to identify small molecule antagonists of the estrogen receptor beta (ER-beta) signaling pathway (AID 1259378; active = well fitted inhibition curve with a large enough effect in the signal ratio in the repeat runs, not every such curve was filed as active; the % refers to the signal ratio); conditions: ER-beta-UAS-bla HEK293T, beta-lactamase FRET ratio, 16 h; series mostly up to 92.4 µM
Procedure, shortened: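 Antagonist mode: compounds added to beta-lactamase reporter HEK293T ER-beta-UAS cells stimulated with E2 (1nM final), 16 hr at 37C. LiveBLAzer B/G FRET substrate, 2 hours room temperature, fluorescence read-out.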

[5] = qHTS assay to identify small molecule agonists of the androgen receptor (AR) signaling pathway in the presence of an antagonist - cell viability counter screen (AID 1259379; active = well fitted curve in the direction sought with a large enough effect in the repeat runs; an effect the other way counts as inactive or inconclusive;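 also: MDA-kb2 human breast cancer cells carrying an MMTV luciferase reporter; nearly all actives have a fitted effect of over 25% in size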); conditions: MDA-kb2 viability, CellTiter-Fluor, 16 h; series mostly up to 92.4 µM
Procedure, shortened: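 Each compound was tested at 15 concentrations on MDA-kb2 cells in the presence of 3.0uM nilutamide. Viability was measured by CellTiter-Fluor fluorescence after a 16 hr incubation at 37C in a CO2-free atmosphere.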

[6] = qHTS assay to identify small molecule agonists of the estrogen receptor beta (ER-beta) signaling pathway - cell viability counter screen (AID 1259380; active = well fitted curve in the direction sought with a large enough effect in the repeat runs; an effect the other way counts as inactive or inconclusive; also: nearly all actives have a fitted effect of over 30% in size); conditions: ER-beta-bla HEK293T viability, CellTiter-Glo luminescence, 16 h; series mostly up to 92.4 µM
Procedure, shortened: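 Compounds dissolved in DMSO were pin-transferred onto ER-beta-UAS-bla HEK293T cells that had settled 6 hr, and exposure ran 16 hr at 37C. Following the reporter read, CellTiter-Glo luminescence after 30 min at room temperature indicated cytotoxicity.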

[7] = target: Androgen receptor (Homo sapiens) (UniProt P10275); test: qHTS assay to identify small molecule agonists of the androgen receptor (AR) signaling pathway in the presence of an antagonist (AID 1259381); conditions: MDA-kb2 MMTV-luciferase, AR agonist + nilutamide, 16 h; series mostly up to 42.5 µM; also: nearly all actives have a fitted effect of over 15% in size
Sequence of Androgen receptor (Homo sapiens) (P10275 whole entry, looked up): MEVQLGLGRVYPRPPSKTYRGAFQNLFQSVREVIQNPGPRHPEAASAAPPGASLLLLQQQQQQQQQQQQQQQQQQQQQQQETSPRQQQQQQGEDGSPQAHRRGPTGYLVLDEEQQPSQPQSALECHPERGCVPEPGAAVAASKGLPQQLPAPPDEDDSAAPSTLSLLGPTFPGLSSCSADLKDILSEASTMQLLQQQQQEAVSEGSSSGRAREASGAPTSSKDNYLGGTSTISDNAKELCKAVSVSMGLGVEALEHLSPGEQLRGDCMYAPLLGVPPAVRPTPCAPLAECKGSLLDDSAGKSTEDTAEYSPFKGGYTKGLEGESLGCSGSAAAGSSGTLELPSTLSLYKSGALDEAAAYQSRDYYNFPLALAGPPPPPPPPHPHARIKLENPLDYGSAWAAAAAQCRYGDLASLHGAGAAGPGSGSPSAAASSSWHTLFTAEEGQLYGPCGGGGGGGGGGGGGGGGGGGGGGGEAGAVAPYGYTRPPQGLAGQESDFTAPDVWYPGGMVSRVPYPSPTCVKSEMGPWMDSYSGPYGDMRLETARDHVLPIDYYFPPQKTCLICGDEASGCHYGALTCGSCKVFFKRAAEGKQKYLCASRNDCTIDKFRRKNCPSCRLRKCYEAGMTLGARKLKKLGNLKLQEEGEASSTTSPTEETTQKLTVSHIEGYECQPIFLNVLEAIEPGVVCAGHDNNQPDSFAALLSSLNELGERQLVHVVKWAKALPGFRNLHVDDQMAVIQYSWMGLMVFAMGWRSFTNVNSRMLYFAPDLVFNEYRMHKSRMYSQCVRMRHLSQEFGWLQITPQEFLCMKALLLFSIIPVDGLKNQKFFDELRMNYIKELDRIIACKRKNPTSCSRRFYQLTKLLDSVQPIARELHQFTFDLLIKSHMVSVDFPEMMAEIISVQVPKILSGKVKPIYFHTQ
Procedure, shortened: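 Plated MDA-kb2 cells (3,000/well) were pre-incubated 5hr, given nilutamide (3.0uM final) or buffer, then dosed with compounds in DMSO at 15 concentrations. Luciferase activity was quantified by luminescence after 16hr at 37C.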

[8] = qHTS assay to identify small molecule antagonists of the estrogen receptor beta (ER-beta) signaling pathway - cell viability counter screen (AID 1259382; active = well fitted curve in the direction sought with a large enough effect in the repeat runs; an effect the other way counts as inactive or inconclusive;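 also: HEK293T cells carrying ER-beta-UAS-bla reporter stimulated with estradiol; nearly all actives have a fitted effect of over 55% in size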); conditions: ER-beta-UAS-bla HEK293T viability, CellTiter-Glo luminescence, 16 h; series mostly up to 92.4 µM
Procedure, shortened: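 CellTiter-Glo ATP luminescence measured after the LiveBLAzer read in the same wells; ER-beta-UAS-bla HEK293T cells, 16 hr compound treatment with 1nM 17-beta-estradiol agonist at 37C, 5% CO2.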

[9] = qHTS assay to identify small molecule agonists or antagonists of the thyroid stimulating hormone receptor (TSHR) signaling pathway - wild type cell line counter screen (AID 1259384); conditions: HEK293 wild type, cAMP HTRF counter-screen, active compounds read high; series mostly up to 92.4 µM
Procedure, shortened: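 Counter screen in untransfected Hek293: compounds (15-point titration, triplicate) plus phosphodiesterase inhibitor Ro20-1724 added after 18 h plating; 30 min RT. Intracellular cAMP via competitive d2/cryptate immunoassay, 1 h incubation.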

[10] = target: Estrogen receptor (Homo sapiens) (UniProt P03372); test: qHTS assay to identify small molecule agonists of the estrogen receptor alpha (ER-alpha) signaling pathway in the presence of an antagonist (AID 1259383); conditions: VM7Luc4E2 cells, ERE-luciferase, +ICI-182,780, 22 h; series mostly up to 92.4 µM; also: top concentration of the series differs between compounds; nearly all actives have a fitted effect of over 15% in size
Sequence of Estrogen receptor (Homo sapiens) (P03372 whole entry, looked up): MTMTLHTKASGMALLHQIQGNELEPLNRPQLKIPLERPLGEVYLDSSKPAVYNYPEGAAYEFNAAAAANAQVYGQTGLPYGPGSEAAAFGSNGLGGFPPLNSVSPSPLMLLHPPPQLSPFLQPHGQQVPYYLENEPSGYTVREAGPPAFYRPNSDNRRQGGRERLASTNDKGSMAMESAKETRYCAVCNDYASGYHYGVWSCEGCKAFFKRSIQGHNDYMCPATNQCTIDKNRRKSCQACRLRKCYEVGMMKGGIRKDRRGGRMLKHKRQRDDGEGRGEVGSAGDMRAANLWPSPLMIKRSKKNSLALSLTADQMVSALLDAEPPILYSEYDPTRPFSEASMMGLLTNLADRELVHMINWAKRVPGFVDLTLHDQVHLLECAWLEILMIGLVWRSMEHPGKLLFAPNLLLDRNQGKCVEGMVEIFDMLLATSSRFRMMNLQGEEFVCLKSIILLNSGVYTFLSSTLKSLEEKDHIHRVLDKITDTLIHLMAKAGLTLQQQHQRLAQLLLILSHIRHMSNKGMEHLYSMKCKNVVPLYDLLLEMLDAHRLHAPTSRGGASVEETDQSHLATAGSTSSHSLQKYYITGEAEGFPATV
Procedure, shortened: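 Luminescent ERE-luciferase reporter, VM7Luc4E2 cells (endogenous ER-alpha); 10.0nM ICI-182,780 final; 15-point compound titration; 22hr at 37C; ONE-Glo, 30min RT.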
% is scaled to controls: 0 for no effect and ±100 for the full control effect.

CC(=O)OCC(CCn1cnc2cnc(N)nc21)COC(C)=O
inactive: outcome [1] | Potency [2] | outcome [3] | outcome [4] | Potency [5] | Potency [6] | Potency [7] | Potency [8] | outcome [9]

NC(CSCC(=O)O)C(=O)O (configuration not stated)
inactive: outcome [1] | Potency [2] | outcome [3] | outcome [4] | Potency [5] | Potency [6] | Potency [8]

CCOc1ccc(C(=O)OCCN(CC)CC)cc1
inactive: outcome [1] | Potency [2] | outcome [3] | outcome [4] | Potency [5] | Potency [6] | Potency [7] | Potency [8] | outcome [9]

C=C1CC[C@H]2C[C@@H]1C2(C)C
inactive: outcome [1] | Potency [2] | outcome [3] | outcome [4] | Potency [5] | Potency [6] | Potency [8] | Potency [10]

CCOC(=O)[C@H](CCc1ccccc1)N[C@@H](C)C(=O)N1[C@H](C(=O)O)C[C@@H]2CCC[C@@H]21
inactive: outcome [1] | Potency [2] | outcome [3] | outcome [4] | Potency [5] | Potency [6] | Potency [8] | Potency [10]

c1ccc([C@H]2CN3CCSC3=N2)cc1
inactive: outcome [1] | Potency [2] | outcome [3] | outcome [4] | Potency [5] | Potency [6] | Potency [8]

Nc1ccccc1S(=O)(=O)O
inactive: outcome [1] | Potency [2] | outcome [3] | outcome [4] | Potency [5] | Potency [6] | Potency [8]

O=C(O)CNC(=O)c1ccc([N+](=O)[O-])cc1
inactive: outcome [1] | Potency [2] | outcome [3] | outcome [4] | Potency [5] | Potency [6] | Potency [8]

CC(=O)CC(C)C
inactive: outcome [1] | Potency [2] | outcome [3] | outcome [4] | Potency [5] | Potency [6] | Potency [7] | Potency [8] | outcome [9]

COC(=O)NN
inactive: outcome [1] | Potency [2] | outcome [3] | outcome [4] | Potency [6] | Potency [8] | Potency [10] | outcome [9]

Cc1c(NC(C)C)c(=O)n(-c2ccccc2)n1C
inactive: outcome [1] | Potency [2] | outcome [3] | outcome [4] | Potency [5] | Potency [8] | outcome [9]

CC(C)OC(=O)c1ccccc1
inactive: outcome [1] | Potency [2] | outcome [3] | outcome [4] | Potency [6] | Potency [8] | Potency [10] | outcome [9]

Cc1ccc(C#N)cc1
inactive: outcome [1] | Potency [2] | outcome [3] | outcome [4] | Potency [5] | Potency [8] | outcome [9]

CCc1cccc2c(CCO)c[nH]c12
inactive: outcome [1] | Potency [2] | outcome [3] | outcome [4] | Potency [5] | Potency [7] | Potency [8] | outcome [9]

O=C1CCCC(=O)C1
inactive: outcome [1] | Potency [2] | outcome [3] | outcome [4] | Potency [5] | Potency [8]

CC(=O)OC/C=C(\C)CC/C=C(\C)CCC=C(C)C
inactive: outcome [1] | Potency [2] | outcome [3] | outcome [4] | Potency [6] | Potency [8] | Potency [10] | outcome [9]

CS(=O)(=O)O
inactive: outcome [1] | Potency [2] | outcome [3] | outcome [4] | Potency [6] | Potency [7] | Potency [8] | outcome [9]

CCOC(=O)c1ccc(C)cc1
inactive: outcome [1] | Potency [2] | outcome [3] | outcome [4] | Potency [5] | Potency [8] | Potency [10]

C[C@H]1C[C@@H](O)CC(C)(C)C1
inactive: outcome [1] | Potency [2] | outcome [3] | outcome [4] | Potency [5] | Potency [6] | Potency [8] | outcome [9]

CCN(Cc1ccncc1)C(=O)C(CO)c1ccccc1 (configuration not stated)
inactive: outcome [1] | Potency [2] | outcome [3] | outcome [4] | Potency [5] | Potency [8] | outcome [9]

CCCCCCOC(=O)CCCCC(=O)OCCCCCC
inactive: outcome [1] | Potency [2] | outcome [3] | outcome [4] | Potency [5] | Potency [8] | outcome [9]

CC(NC(CCc1ccccc1)C(=O)O)C(=O)N1C(=O)N(C)CC1C(=O)O (configuration not stated)
inactive: outcome [1] | Potency [2] | outcome [3] | outcome [4] | Potency [5] | Potency [7] | Potency [8]

CCC(C)S (configuration not stated)
inactive: activity change [1] -0.25% [at 3.27 µM] | activity change, negative = inhibition [2] 17.6% [at 3.27 µM] | activation [3] 0.578% [at 3.32 µM] | activity, negative = inhibition [4] 9.7% [at 3.27 µM] | activity change, negative = cytotoxicity [5] -0.314% [at 3.27 µM] | activity change, negative = cytotoxicity [6] 4.81% [at 3.32 µM] | activity change, negative = cytotoxicity [8] 6.44% [at 3.27 µM] | cAMP activity change [9] 0.879% [at 3.27 µM]

COC(=O)c1cc(C(=O)OC)cc(S(=O)(=O)O)c1
inactive: outcome [1] | Potency [2] | outcome [3] | outcome [4] | Potency [5] | Potency [6] | Potency [8] | outcome [9]

OC1CCCCC1c1ccccc1 (configuration not stated)
inactive: outcome [1] | Potency [2] | outcome [3] | outcome [4] | Potency [6] | Potency [7] | Potency [8] | Potency [10] | outcome [9]

C=CCCCCCCCCC=O
inactive: outcome [1] | Potency [2] | outcome [3] | outcome [4] | Potency [5] | Potency [8] | Potency [10] | outcome [9]

O=C(O)CN(CCOCCOCCN(CC(=O)O)CC(=O)O)CC(=O)O
inactive: activity change [1] -0.0947% [at 0.349 µM] | activity change, negative = inhibition [2] 23.6% [at 0.349 µM] | activation [3] -3.04% [at 0.348 µM] | activity, negative = inhibition [4] -7.82% [at 0.349 µM] | activity change, negative = cytotoxicity [5] 4.76% [at 0.35 µM] | activity change, negative = cytotoxicity [8] 2.26% [at 0.349 µM] | cAMP activity change [9] 3.85% [at 0.349 µM]
